PubChem BioAssay (EPA / NIEHS)
“And” between values parts separate entries of the source, which are not always exact repeats. Equal entries are not always repeated. More than one record can exist for a structure, and the calls need not agree. The source made the active and inactive calls. How the source made its calls: active means hit-call score of the fitted dose curve at least 0.9, where 1 is the maximum; inactive means score below 0.9.

What was measured:
[1] = read-out: Monocyte Chemoattractant Protein-1 (MCP1), CCL2 (gene 6347); experiment: BSK_LPS_MCP1: BioMAP Diversity Plus: LPS Assay for Monocyte Chemoattractant Protein-1 (MCP1) Biomarker Activity (AID 2283081); conditions: primary human HUVEC with PBMC; actives raise or lower the signal;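 on AC50: secreted MCP-1 protein quantified by ELISA in culture supernatant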
How it was run: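 Human umbilical vein endothelial cells co-cultured with PBMC, LPS-stimulated; secreted MCP-1 measured by ELISA 24 h after compound addition. Bidirectional curve fitting against DMSO baseline; SRB total-protein staining in parallel cultures for cytotoxicity.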

[2] = BSK_LPS_PGE2: BioMAP Diversity Plus: LPS Assay for Prostaglandin E2 (PGE2) Biomarker Activity (AID 2283082); conditions: primary human HUVEC with PBMC; actives raise or lower the signal;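 on AC50: secreted prostaglandin E2 measured by ELISA in LPS-stimulated co-culture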
How it was run: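 Primary human endothelial cells and blood mononuclear cells, co-cultured with LPS, receive test chemical; PGE2 ELISA follows at 24 h, with SRB-stained parallel cultures flagging cytotoxicity.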

[3] = read-out: Macrophage colony-stimulating factor (MCSF), CSF1 (gene 1435); experiment: BSK_LPS_MCSF: BioMAP Diversity Plus: LPS Assay for Macrophage colony-stimulating factor (MCSF) Biomarker Activity (AID 2283083); conditions: primary human HUVEC with PBMC; actives raise or lower the signal
How it was run: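 HUVEC–PBMC co-culture, M-CSF measured by ELISA 24 h after chemical dosing. Fitted in both directions relative to DMSO as negative control; overt cytotoxicity assessed by SRB total-protein staining in parallel cultures.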

[4] = read-out: Tissue Factor, F3 (gene 2152); experiment: BSK_LPS_TissueFactor: BioMAP Diversity Plus: LPS Assay for Tissue Factor Biomarker Activity (AID 2283084); conditions: primary human HUVEC with PBMC; actives raise or lower the signal
How it was run: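 Human umbilical vein endothelial cells co-cultured with PBMC were dosed with compound. Cell-surface CD142 was measured by ELISA 24 h later. Activity was fitted bidirectionally against DMSO, with SRB total-protein staining in parallel cultures for cytotoxicity.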

[5] = read-out: Tumor necrosis factor (Homo sapiens) (UniProt P01375); experiment: BSK_LPS_TNFa: BioMAP Diversity Plus: LPS Assay for Tumour Necrosis Factor alpha (TNFa) Biomarker Activity (AID 2283085); conditions: primary human HUVEC with PBMC; actives raise or lower the signal;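 on AC50: TNFa protein level quantified by ELISA in the co-culture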
How it was run: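 ELISA-based TNFa endpoint in a human endothelial–PBMC co-culture sampled 24 h post-exposure. Curves were fitted in both directions using DMSO as baseline of activity.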

[6] = read-out: Vascular cell adhesion molecule 1 (VCAM1), VCAM1 (gene 7412); experiment: BSK_LPS_VCAM1: BioMAP Diversity Plus: LPS Assay for Vascular cell adhesion molecule 1 (VCAM1) Biomarker Activity (AID 2283086); conditions: primary human HUVEC with PBMC; actives raise or lower the signal
How it was run: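 Measured by ELISA: VCAM-1 in LPS-activated HUVEC/PBMC co-cultures 24 h after treatment. Values reflect bidirectional fitting with DMSO as baseline.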

CD40, CD40 (gene 958) = experiment: BSK_SAg_CD40: BioMAP Diversity Plus: SAg Assay for CD40 Biomarker Activity (AID 2283088); conditions: primary human HUVEC with PBMC; actives raise or lower the signal
How it was run: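 HUVEC plus PBMC co-culture, superantigen-activated, with CD40 read by ELISA 24 h after dosing. Curves fitted in both directions against DMSO. Overt cytotoxicity checked by parallel SRB total-protein staining.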

CD69, CD69 (gene 969) = experiment: BSK_SAg_CD69: BioMAP Diversity Plus: SAg Assay for CD69 Biomarker Activity (AID 2283089); conditions: primary human HUVEC with PBMC; actives raise or lower the signal;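 on AC50: cell surface CD69 protein quantified by ELISA with fluorescence detection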
How it was run: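 Endothelial/PBMC co-culture; chemical added; 24 h incubation; CD69 ELISA with fluorescence detection; bidirectional fit vs DMSO.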

[7] = read-out: Monocyte Chemoattractant Protein-1 (MCP1), CCL2 (gene 6347); experiment: BSK_SAg_MCP1: BioMAP Diversity Plus: SAg Assay for Monocyte Chemoattractant Protein-1 (MCP1) Biomarker Activity (AID 2283090); conditions: primary human HUVEC with PBMC; actives raise or lower the signal
How it was run: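 Values derive from bidirectional fitting of ELISA-measured MCP1 against DMSO controls. Readings were taken 24 h after dosing human vascular endothelial cells co-cultured with peripheral blood mononuclear cells under superantigen stimulation.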

[8] = read-out: E-selectin (Homo sapiens) (UniProt P16581); experiment: BSK_SAg_Eselectin: BioMAP Diversity Plus: SAg Assay for Eselectin Biomarker Activity (AID 2283091); conditions: primary human HUVEC with PBMC; actives raise or lower the signal
How it was run: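 Human umbilical vein endothelial cells co-cultured with peripheral blood mononuclear cells, SAg system. E-selectin is measured by ELISA 24 h after dosing and fitted bidirectionally against DMSO. Cytotoxicity is checked by SRB staining of parallel cultures.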

[9] = read-out: Monokine induced gamma interferon (MIG), CXCL9 (gene 4283); experiment: BSK_SAg_MIG: BioMAP Diversity Plus: SAg Assay for Monokine induced gamma interferon (MIG) Biomarker Activity (AID 2283092); conditions: primary human HUVEC with PBMC; actives raise or lower the signal
How it was run: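 Measures CXCL9 protein by ELISA in a human vascular primary-cell co-culture (umbilical vein endothelium with PBMC) 24 h after chemical addition. Activity is scored up or down from the DMSO control.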

[10] = BSK_SAg_PBMCCytotoxicity: PBMC Cytotoxicity Assessment in the BioMAP Diversity Plus: SAg Assay (AID 2283093); conditions: primary human HUVEC with PBMC;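 further: PBMC viability measured as Alamar Blue reduction fluorescence at 546/580 nm; fitted both ways against DMSO so a hit may be loss or gain of signal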;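 on AC50: PBMC superantigen activated with SEB plus TSST-1 one hour after compound addition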
How it was run: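 Alamar Blue reduction (6 h, 546/580 nm) reports PBMC cytotoxicity after 90 h superantigen activation (SEB, TSST-1; 20 ng/mL final each) with 1 h compound pre-treatment. Gain or loss of signal fitted versus DMSO.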

[11] = BSK_SAg_Proliferation: Cell Proliferation Assessment in the BioMAP Diversity Plus: SAg Assay (AID 2283095); conditions: primary human HUVEC with PBMC;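 further: relative cell number as total protein by SRB absorbance in sub-confluent culture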
How it was run: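 A human primary co-culture of umbilical vein endothelium and blood mononuclear cells receives compound; relative cell number is quantified at 96 h by SRB staining and 560 nm absorbance, with DMSO-referenced bidirectional curve fitting.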

[12] = BSK_SAg_SRB: Viability Assessment in the BioMAP Diversity Plus: SAg Assay (AID 2283096); conditions: primary human HUVEC with PBMC;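 further: cells read one day after compound addition; hits may be either gain or loss of signal compared with DMSO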
How it was run: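 This overt-cytotoxicity endpoint quantifies protein in human endothelial/PBMC co-cultures at 24 h using SRB absorbance (560 nm) after trichloroacetic acid fixation. Values reflect signal change from the DMSO negative control, fitted bidirectionally.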

CD38, CD38 (gene 952) = experiment: BSK_SAg_CD38: BioMAP Diversity Plus: SAg Assay for CD38 Biomarker Activity (AID 2283087); conditions: primary human HUVEC with PBMC; actives raise or lower the signal
How it was run: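 Measures CD38 on a human endothelial/PBMC co-culture driven by SEB and TSST-1, 24 h after compound exposure, using ELISA with fluorescence detection; DMSO defines baseline for bidirectional curve fitting.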

[13] = read-out: Interleukin-8 (IL8), CXCL8 (gene 3576); experiment: BSK_SAg_IL8: BioMAP Diversity Plus: SAg Assay for Interleukin-8 (IL8) Biomarker Activity (AID 2283094); conditions: primary human HUVEC with PBMC; actives raise or lower the signal
How it was run: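 Primary human endothelial cells with PBMC, exposed 24 h; IL-8 determined by ELISA, analysed bidirectionally relative to DMSO.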

Measured: AC50

Chain of Tumor necrosis factor (Homo sapiens) (P01375 whole entry, looked up): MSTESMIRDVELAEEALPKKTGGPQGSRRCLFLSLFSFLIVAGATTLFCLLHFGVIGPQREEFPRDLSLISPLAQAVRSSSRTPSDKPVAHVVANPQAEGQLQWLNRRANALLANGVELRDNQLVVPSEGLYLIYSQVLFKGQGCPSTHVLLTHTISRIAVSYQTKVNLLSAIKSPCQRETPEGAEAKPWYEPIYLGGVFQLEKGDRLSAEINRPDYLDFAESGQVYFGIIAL
Chain of E-selectin (Homo sapiens) (P16581 whole entry, looked up): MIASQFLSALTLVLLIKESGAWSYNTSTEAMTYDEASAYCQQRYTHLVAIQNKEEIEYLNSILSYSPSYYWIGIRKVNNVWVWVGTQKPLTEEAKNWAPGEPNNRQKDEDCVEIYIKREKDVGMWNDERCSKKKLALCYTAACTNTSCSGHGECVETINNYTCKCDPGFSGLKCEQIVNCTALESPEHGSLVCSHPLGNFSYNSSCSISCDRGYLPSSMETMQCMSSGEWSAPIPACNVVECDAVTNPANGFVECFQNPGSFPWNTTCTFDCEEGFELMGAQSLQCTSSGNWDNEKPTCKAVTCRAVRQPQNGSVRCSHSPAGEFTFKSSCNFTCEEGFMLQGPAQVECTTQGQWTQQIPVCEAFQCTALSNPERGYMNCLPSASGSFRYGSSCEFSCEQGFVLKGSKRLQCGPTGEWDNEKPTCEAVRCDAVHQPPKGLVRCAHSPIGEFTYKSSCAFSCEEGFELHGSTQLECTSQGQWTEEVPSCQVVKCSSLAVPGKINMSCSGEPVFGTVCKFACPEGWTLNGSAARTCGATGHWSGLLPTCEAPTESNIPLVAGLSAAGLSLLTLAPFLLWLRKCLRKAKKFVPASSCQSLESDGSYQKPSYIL

O=S(=O)(O)CCC(F)(F)C(F)(F)C(F)(F)C(F)(F)C(F)(F)C(F)(F)C(F)(F)C(F)(F)F
active: [2] 30 µM and 40.9 µM | [3] 51.4 µM | [5] 47.1 µM | [6] 5.95 µM
inactive: [1] | [3] | [4] | [5] | [6] | CD40, CD40 (gene 958) | CD69, CD69 (gene 969) | [7] | [8] | [9] | [10] | [11] | [12]

NC(O)(C(F)(F)F)C(F)(F)F
not listed: [11] | [13]
inactive: all other assays above

O=S(=O)(Cl)C(F)(F)C(F)(F)C(F)(F)C(F)(F)C(F)(F)C(F)(F)C(F)(F)C(F)(F)F
inactive: [1] | [3] | [4] | [5] | [6] | CD38, CD38 (gene 952) | CD40, CD40 (gene 958) | CD69, CD69 (gene 969) | [7] | [8] | [9] | [10] | [13]
active: [2] 46.8 µM and 42.8 µM | CD69, CD69 (gene 969) 15 µM | [8] 37.5 µM | [12] 43.2 µM and 55.5 µM

Cc1cc(C)c(O)c(C(C)(C)C)c1
active: [1] 36.7 µM | [3] 34.4 µM | [4] 30.8 µM | [6] 31.3 µM | CD38, CD38 (gene 952) 32.5 µM | CD40, CD40 (gene 958) 30.5 µM | CD69, CD69 (gene 969) 31.5 µM | [7] 30.8 µM | [8] 28.8 µM | [10] 31.7 µM | [11] 31.2 µM | [12] 35.1 µM
inactive: [2] | [5] | [9]

O=C=Nc1cccc2c(N=C=O)cccc12
not listed: [11] | [13]
inactive: all other assays above

O=C(O)C(F)(F)C(F)(F)C(F)(F)C(F)(F)C(F)(F)C(F)(F)C(F)F
not listed: [11] | [13]
inactive: all other assays above

NCC(F)(F)C(F)(F)C(F)(F)C(F)(F)C(F)(F)C(F)(F)C(F)(F)C(F)(F)F
inactive: all assays above

NC(=O)C(F)(F)C(F)(F)C(F)(F)F
not listed: [11]
inactive: all other assays above

O=C(F)C1(F)C(F)(F)C(F)(F)C(F)(F)C(F)(F)C1(F)F
not listed: [11] | [13]
inactive: all other assays above

C=CC(=O)OCCC(F)(F)C(F)(F)C(F)(F)C(F)(F)F
active: [4] 30 µM | [6] 32.7 µM and 15.7 µM | CD40, CD40 (gene 958) 30 µM | CD69, CD69 (gene 969) 28 µM and 30.9 µM | [7] 19.4 µM and 14.4 µM | [8] 40.1 µM and 40 µM | [10] 30 µM | [11] 30 µM
inactive: [1] | [2] | [3] | [4] | [5] | [9] | [12]

C=C(C)C(=O)OCC(F)(F)C(F)(F)C(F)(F)C(F)F
inactive: [1] | [2] | [3] | [4] | [5] | [6] | CD38, CD38 (gene 952) | CD40, CD40 (gene 958) | CD69, CD69 (gene 969) | [7] | [8] | [9] | [10] | [11] | [12]
active: [3] 0.646 µM

CN(C(=O)C(F)(F)C(F)(F)C(F)(F)F)[Si](C)(C)C
not listed: [11] | [13]
inactive: all other assays above
